From PubChem BioAssay (Tox21)
Values without a mark were called inactive. Records with an inconclusive call do not appear. Where a call stands in place of a potency, no number is given. Activity calls are given as the source filed them. Calls follow the shape of the dose curve; as a rule, active = well fitted curve in the direction sought with a large enough effect in the repeat runs; inconclusive = weak or mixed curves; inactive = no such curve, though single readings can be large; an effect the other way counts as inactive or inconclusive.

Legend:
[1] = A CellTox Green Cytotoxicity Assay to monitor cytotoxicity in HEK293 cells - 40 hour (AID 1224871); also: nearly all actives have a fitted effect of over 45% in size
In short: (§1)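 Homogeneous no-lysis format: HEK293 cell suspension mixed with CellTox Green reagent, seeded, incubated 5 h at 37 C/5% CO2, then dosed by pintool with compound in DMSO.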

[2] = qHTS RealTime-Glo MT Cell Viability Assay in HEK293 cells - 16 hour (AID 1224872); also: nearly all actives have a fitted effect of over 50% in size; also: potency is read from the fitted curve at half-maximal effect
In short: (§2)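 Viability tracked continuously by luminescence as live cells reduce a prosubstrate for NanoLuc; HEK293 cells preincubated 5 h, compound-treated at 37 C, and read at 0, 8, 16, 24, 32 and 40 h.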

[3] = qHTS RealTime-Glo MT Cell Viability Assay in HepG2 cells - 8 hour (AID 1224873); also: nearly all actives have a fitted effect of over 55% in size
In short: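 Real-time viability: cells seeded at 600 per well together with NanoLuc and cell-permeant prosubstrate, compounds added after 5 h incubation. Luminescence tracked at 0, 8, 16, 24, 32 and 40 h of exposure.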

[4] = qHTS RealTime-Glo MT Cell Viability Assay in HEK293 cells - 40 hour (AID 1224874); conditions: RealTime-Glo luminescence; max response: active compounds read low; also: nearly all actives have a fitted effect of over 50% in size; also: potency is read from the fitted curve at half-maximal effect
In short: (§3)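 Measured as luminescence from the same continuously cultured HEK293 wells at successive time points (0, 8, 16, 24, 32, 40 h) after compound addition. Reagent present from seeding; dosing at 5 h; incubation 37 C.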

[5] = A CellTox Green Cytotoxicity Assay to monitor cytotoxicity in HEK293 cells - 24 hour (AID 1224875); also: series mostly up to about 77 µM; nearly all actives have a fitted effect of over 45% in size
In short: as §1

[6] = A CellTox Green Cytotoxicity Assay to monitor cytotoxicity in HepG2 cells - 16 hour (AID 1224876); also: nearly all actives have a fitted effect of over 45% in size
In short: (§4)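 Fluorescent DNA-binding dye, 600 HepG2 cells/well, 5 h preincubation then compound in DMSO; same plates read at 0–40 h, 37 C.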

[7] = qHTS RealTime-Glo MT Cell Viability Assay in HepG2 cells - 32 hour (AID 1224877); also: nearly all actives have a fitted effect of over 55% in size
In short: (§5)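 Viability was tracked continuously by NanoLuc luminescence from prosubstrate reduced by living HepG2 cells, at successive time points over 40 h of compound exposure. Cells with reagent were preincubated 5 h at 37 °C before compound addition.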

[8] = A CellTox Green Cytotoxicity Assay to monitor cytotoxicity in HepG2 cells - 24 hour (AID 1224878); also: nearly all actives have a fitted effect of over 45% in size
In short: as §4

[9] = A CellTox Green Cytotoxicity Assay to monitor cytotoxicity in HepG2 cells - 40 hour (AID 1224879); also: nearly all actives have a fitted effect of over 40% in size
In short: as §4

[10] = qHTS RealTime-Glo MT Cell Viability Assay in HEK293 cells - 0 hour (AID 1224880)
In short: as §3

[11] = A CellTox Green Cytotoxicity Assay to monitor cytotoxicity in HEK293 cells - 32 hour (AID 1224881); also: nearly all actives have a fitted effect of over 40% in size
In short: as §1

[12] = A CellTox Green Cytotoxicity Assay to monitor cytotoxicity in HepG2 cells - 0 hour (AID 1224882); also: nearly all actives have a fitted effect of over 35% in size
In short: as §4

[13] = A CellTox Green Cytotoxicity Assay to monitor cytotoxicity in HepG2 cells - 32 hour (AID 1224883); also: nearly all actives have a fitted effect of over 50% in size
In short: as §4

[14] = A CellTox Green Cytotoxicity Assay to monitor cytotoxicity in HEK293 cells - 8 hour (AID 1224884); also: nearly all actives have a fitted effect of over 35% in size
In short: as §1

[15] = qHTS RealTime-Glo MT Cell Viability Assay in HepG2 cells - 16 hour (AID 1224885); also: nearly all actives have a fitted effect of over 50% in size
In short: as §5

[16] = qHTS RealTime-Glo MT Cell Viability Assay in HEK293 cells - 24 hour (AID 1224886); also: nearly all actives have a fitted effect of over 50% in size; also: potency is read from the fitted curve at half-maximal effect
In short: as §2

[17] = qHTS RealTime-Glo MT Cell Viability Assay in HEK293 cells - 8 hour (AID 1224887); also: nearly all actives have a fitted effect of over 50% in size; also: potency is read from the fitted curve at half-maximal effect
In short: as §3

[18] = A CellTox Green Cytotoxicity Assay to monitor cytotoxicity in HEK293 cells - 16 hour (AID 1224888); also: nearly all actives have a fitted effect of over 35% in size
In short: as §1

[19] = qHTS RealTime-Glo MT Cell Viability Assay in HepG2 cells - 0 hour (AID 1224889); also: nearly all actives have a fitted effect of over 50% in size
In short: as §5

[20] = A CellTox Green Cytotoxicity Assay to monitor cytotoxicity in HepG2 cells - 8 hour (AID 1224890); also: nearly all actives have a fitted effect of over 45% in size
In short: as §4

In the case of O=C(CBr)Nc1ccc(Cl)cc1C(=O)c1ccccc1F, the Potency [1] is reported as “inactive”, the Potency [2] is reported as “inactive” and the Potency [3] is reported as “inactive”. For the same molecule, the max response [4] was -13.4%, the Potency [5] was “inactive” and the Potency [6] was “inactive”. For the same molecule, the Potency [7] was “inactive”, the Potency [8] was “inactive” and the Potency [9] was “inactive”. The Potency [10] was “inactive”, the Potency [11] was “inactive” and the Potency [12] was “inactive”. For the same molecule, the Potency [13] was “inactive”, the Potency [14] was “inactive” and the Potency [15] was “inactive”. The Potency [16] was “inactive”, the Potency [17] was “inactive” and the Potency [18] was “inactive”. For the same molecule, the Potency [19] was “inactive” and the Potency [20] was “inactive”.

For COc1cc(Cl)c(OC)cc1Cl, the Potency [1] was “inactive”, the Potency [2] was “inactive” and the Potency [3] was “inactive”. For the same molecule, the max response [4] was 1.87%, the Potency [5] was “inactive” and the Potency [6] was “inactive”. For the same molecule, the Potency [7] was “inactive”, the Potency [8] was “inactive” and the Potency [9] was “inactive”. The Potency [10] was “inactive”, the Potency [11] was “inactive” and the Potency [12] was “inactive”. For the same molecule, the Potency [13] was “inactive”, the Potency [14] was “inactive” and the Potency [15] was “inactive”. The Potency [16] was “inactive”, the Potency [17] was “inactive” and the Potency [18] was “inactive”. The Potency [19] was “inactive” and the Potency [20] was “inactive”.

For CC(Cl)Cl, the Potency [1] was “inactive”, the Potency [2] was “inactive” and the Potency [3] was “inactive”. The max response [4] was 3.34%, the Potency [5] was “inactive” and the Potency [6] was “inactive”. For the same molecule, the Potency [7] was “inactive”, the Potency [8] was “inactive” and the Potency [9] was “inactive”. For the same molecule, the Potency [10] was “inactive”, the Potency [11] was “inactive” and the Potency [12] was “inactive”. The Potency [13] was “inactive”, the Potency [14] was “inactive” and the Potency [15] was “inactive”. The Potency [16] was “inactive”, the Potency [17] was “inactive” and the Potency [18] was “inactive”. For the same molecule, the Potency [19] was “inactive” and the Potency [20] was “inactive”.

With Clc1cc(Cl)c(Cl)c(Cl)c1 the Potency [1] was “inactive”, the Potency [2] was “inactive” and the Potency [3] was “inactive”. The max response [4] was -4.38%, the Potency [5] was “inactive” and the Potency [6] was “inactive”. The Potency [7] was “inactive”, the Potency [8] was “inactive” and the Potency [9] was “inactive”. For the same molecule, the Potency [10] was “inactive”, the Potency [11] was “inactive” and the Potency [12] was “inactive”. For the same molecule, the Potency [13] was “inactive”, the Potency [14] was “inactive” and the Potency [15] was “inactive”. The Potency [16] was “inactive”, the Potency [17] was “inactive” and the Potency [18] was “inactive”. For the same molecule, the Potency [19] was “inactive” and the Potency [20] was “inactive”.

In the case of O=C1C(Cl)C(CCl)CN1c1cccc(C(F)(F)F)c1 (stereo not given), the Potency [1] is reported as “inactive”, the Potency [2] is reported as 24.5 µM (active) and the Potency [3] is reported as “inactive”. The Potency [4] was 24.5 µM (active), the Potency [5] was “inactive” and the Potency [6] was “inactive”. The Potency [7] was “inactive”, the Potency [8] was “inactive” and the Potency [9] was “inactive”. For the same molecule, the Potency [10] was “inactive”, the Potency [11] was “inactive” and the Potency [12] was “inactive”. For the same molecule, the Potency [13] was “inactive”, the Potency [14] was “inactive” and the Potency [15] was “inactive”. For the same molecule, the Potency [16] was 24.5 µM (active), the Potency [17] was 24.5 µM (active) and the Potency [18] was “inactive”. For the same molecule, the Potency [19] was “inactive” and the Potency [20] was “inactive”.

With C=CCCl the Potency [1] was “inactive”, the Potency [2] was “inactive” and the Potency [3] was “inactive”. The max response [4] was -3.44%, the Potency [5] was “inactive” and the Potency [6] was “inactive”. For the same molecule, the Potency [7] was “inactive”, the Potency [8] was “inactive” and the Potency [9] was “inactive”. For the same molecule, the Potency [10] was “inactive”, the Potency [11] was “inactive” and the Potency [12] was “inactive”. The Potency [13] was “inactive”, the Potency [14] was “inactive” and the Potency [15] was “inactive”. The Potency [16] was “inactive”, the Potency [17] was “inactive” and the Potency [18] was “inactive”. The Potency [19] was “inactive” and the Potency [20] was “inactive”.

With Cc1ccc2ccccc2c1 the Potency [1] was “inactive”, the Potency [2] was “inactive” and the Potency [3] was “inactive”. The max response [4] was 0.388%, the Potency [5] was “inactive” and the Potency [6] was “inactive”. The Potency [7] was “inactive”, the Potency [8] was “inactive” and the Potency [9] was “inactive”. The Potency [10] was “inactive”, the Potency [11] was “inactive” and the Potency [12] was “inactive”. For the same molecule, the Potency [13] was “inactive”, the Potency [14] was “inactive” and the Potency [15] was “inactive”. The Potency [16] was “inactive”, the Potency [17] was “inactive” and the Potency [18] was “inactive”. The Potency [19] was “inactive” and the Potency [20] was “inactive”.

In the case of CC(=O)CCC(C)=O, the Potency [1] is reported as “inactive”, the Potency [2] is reported as “inactive” and the Potency [3] is reported as “inactive”. The max response [4] was 11.7%, the Potency [5] was “inactive” and the Potency [6] was “inactive”. For the same molecule, the Potency [7] was “inactive”, the Potency [8] was “inactive” and the Potency [9] was “inactive”. For the same molecule, the Potency [10] was “inactive”, the Potency [11] was “inactive” and the Potency [12] was “inactive”. For the same molecule, the Potency [13] was “inactive”, the Potency [14] was “inactive” and the Potency [15] was “inactive”. For the same molecule, the Potency [16] was “inactive”, the Potency [17] was “inactive” and the Potency [18] was “inactive”. For the same molecule, the Potency [19] was “inactive” and the Potency [20] was “inactive”.

With COP(=S)(OC)Oc1cc(Cl)c(I)cc1Cl the Potency [1] was “inactive”, the Potency [2] was “inactive” and the Potency [3] was “inactive”. The max response [4] was -19.9%, the Potency [5] was “inactive” and the Potency [6] was “inactive”. For the same molecule, the Potency [7] was “inactive”, the Potency [8] was “inactive” and the Potency [9] was “inactive”. For the same molecule, the Potency [10] was “inactive”, the Potency [11] was “inactive” and the Potency [12] was “inactive”. For the same molecule, the Potency [13] was “inactive”, the Potency [14] was “inactive” and the Potency [15] was “inactive”. For the same molecule, the Potency [16] was “inactive”, the Potency [17] was “inactive” and the Potency [18] was “inactive”. For the same molecule, the Potency [19] was “inactive” and the Potency [20] was “inactive”.

For CCOP(=S)(Oc1ccc([N+](=O)[O-])cc1)c1ccccc1 (stereo not given), the Potency [1] was “inactive”, the Potency [2] was “inactive” and the Potency [3] was “inactive”. The max response [4] was 9.18%, the Potency [5] was “inactive” and the Potency [6] was “inactive”. For the same molecule, the Potency [7] was “inactive”, the Potency [8] was “inactive” and the Potency [9] was “inactive”. The Potency [10] was “inactive”, the Potency [11] was “inactive” and the Potency [12] was “inactive”. The Potency [13] was “inactive”, the Potency [14] was “inactive” and the Potency [15] was “inactive”. The Potency [16] was “inactive”, the Potency [17] was “inactive” and the Potency [18] was “inactive”. The Potency [19] was “inactive” and the Potency [20] was “inactive”.

With N#CCc1ccccc1 the Potency [1] was “inactive”, the Potency [2] was “inactive” and the Potency [3] was “inactive”. The max response [4] was 2.97%, the Potency [5] was “inactive” and the Potency [6] was “inactive”. For the same molecule, the Potency [7] was “inactive”, the Potency [8] was “inactive” and the Potency [9] was “inactive”. The Potency [10] was “inactive”, the Potency [11] was “inactive” and the Potency [12] was “inactive”. For the same molecule, the Potency [13] was “inactive”, the Potency [14] was “inactive” and the Potency [15] was “inactive”. For the same molecule, the Potency [16] was “inactive”, the Potency [17] was “inactive” and the Potency [18] was “inactive”. The Potency [19] was “inactive” and the Potency [20] was “inactive”.

In the case of COC(=O)c1cncn1C(C)c1ccccc1 (stereo not given), the Potency [1] is reported as “inactive”, the Potency [2] is reported as “inactive” and the Potency [3] is reported as “inactive”. The max response [4] was 1.22%, the Potency [5] was “inactive” and the Potency [6] was “inactive”. For the same molecule, the Potency [7] was “inactive”, the Potency [8] was “inactive” and the Potency [9] was “inactive”. The Potency [10] was “inactive”, the Potency [11] was “inactive” and the Potency [12] was “inactive”. The Potency [13] was “inactive”, the Potency [14] was “inactive” and the Potency [15] was “inactive”. The Potency [16] was “inactive”, the Potency [17] was “inactive” and the Potency [18] was “inactive”. The Potency [19] was “inactive” and the Potency [20] was “inactive”.

In the case of C[N+](C)(C)CCCl, the Potency [1] is reported as “inactive”, the Potency [2] is reported as “inactive” and the Potency [3] is reported as “inactive”. For the same molecule, the max response [4] was 21.2%, the Potency [5] was “inactive” and the Potency [6] was “inactive”. The Potency [7] was “inactive”, the Potency [8] was “inactive” and the Potency [9] was “inactive”. For the same molecule, the Potency [10] was “inactive”, the Potency [11] was “inactive” and the Potency [12] was “inactive”. The Potency [13] was “inactive”, the Potency [14] was “inactive” and the Potency [15] was “inactive”. For the same molecule, the Potency [16] was “inactive”, the Potency [17] was “inactive” and the Potency [18] was “inactive”. For the same molecule, the Potency [19] was “inactive” and the Potency [20] was “inactive”.
